Screening data as filed in PubChem.
Hits are enriched below; roughly 5.4% of the tested compounds scored in any of these assays.
Calb FLC: C. albicans growth modulation with fluconazole; growth inhibition, % (test concentration not listed); 300,000 compounds, 0.57% hits; C. albicans CaCi-2 (fluconazole-resistant clinical isolate) + fluconazole, Alamar Blue growth, 48 h;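 active = growth inhibition above about 58% in most replicates, limit read from the data, passing the limit was not always enough; inconclusive = exactly half the replicates above a set limit; inactive = most replicates below a set limit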;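 note: all wells also contain fluconazole at 8 µg/ml as a sub-toxic cotreatment; 0% = median of DMSO wells and 100% = median of geldanamycin control wells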
PP1 counter: blocks human PP1-alpha phosphatase, a PP5 counter-screen; P62136; purified PP1alpha, OMFP fluorescence; inhibition, % at 6.7 µM; 320,000 compounds, 0.9% hits;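 active = inhibition above the mean inhibition of all tested compounds plus 3 SD, computed separately for each screening campaign, cut at about 15% in these data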
Target sequence (P62136 whole entry, looked up): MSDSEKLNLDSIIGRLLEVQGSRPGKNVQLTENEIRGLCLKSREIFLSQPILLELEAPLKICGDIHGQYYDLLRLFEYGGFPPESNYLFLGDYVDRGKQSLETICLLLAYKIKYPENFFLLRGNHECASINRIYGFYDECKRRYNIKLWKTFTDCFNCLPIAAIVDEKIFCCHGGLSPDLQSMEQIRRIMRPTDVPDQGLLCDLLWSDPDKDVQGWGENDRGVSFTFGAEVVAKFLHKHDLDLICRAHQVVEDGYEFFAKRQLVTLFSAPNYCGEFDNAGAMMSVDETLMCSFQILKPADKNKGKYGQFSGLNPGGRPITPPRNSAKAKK
ALR inh: inhibitors of human sulfhydryl oxidase ALR. AID 485317. 290,000 compounds, 3.8% hits. P55789. purified ALR, DTT oxidation, H2O2 HRP-luminol luminescence. inhibition, % (concentration not given with the values);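 active = mean replicate inhibition above about 79%, with every replicate also reaching it, limit read from the data; inconclusive = only one of the two criteria met; inactive = mean below limit and not every replicate reaching it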
Target sequence (P55789 whole entry, looked up): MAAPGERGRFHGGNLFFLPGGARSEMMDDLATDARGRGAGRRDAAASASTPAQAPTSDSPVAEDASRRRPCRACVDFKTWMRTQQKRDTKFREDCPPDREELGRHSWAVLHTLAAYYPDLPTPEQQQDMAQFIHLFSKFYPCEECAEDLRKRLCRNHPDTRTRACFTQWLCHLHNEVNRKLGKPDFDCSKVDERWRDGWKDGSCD
PP5 primary: PP5 (human) phosphatase inhibition | P53041 | purified PP5c, OMFP substrate fluorescence | inhibition, % at 6.7 µM | 320,000 compounds, 0.18% hits | AID 1987;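 active = inhibition above the campaign's mean inhibition across all tested compounds plus 3 SD, cut at about 9.5% in these data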;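 note: 0% = DMSO only and 100% = 100 µM cantharidin control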
CSC inhib: cancer stem cell inhibition | cancer stem cell-like cells viability, luminescence | inhibition, % at 7.5 µM | 300,000 compounds, 1.1% hits | AID 2717; in the data active = inhibition above about 75%; inconclusive = no clear call, values can overlap the other calls; tested in HMLE shEcad cells
* = called active by the depositor; ? = inconclusive; / = no result shown.

SMILES	Calb FLC	PP1 counter	ALR inh	PP5 primary	CSC inhib
O=C(O)CC/C(=C\c1ccccc1[N+](=O)[O-])c1nc2ccccc2s1	56	-3	97*	-1	9
CN(CC(=O)Nc1ccc(Cl)c(C(F)(F)F)c1)C(=O)C1CSC2(C)CCC(=O)N12 (stereo not given)	1	-12	16	0	-7
CCOc1ccc(N2C(=O)CSC2=S)cc1	-2	2	-41	3	1
COc1cccc(-c2nc(CS(=O)(=O)CC(=O)NCCc3ccccc3)c(C)o2)c1	5	0	9	0	-10
COC(=O)CN1C(=O)S/C(=C/c2ccc(N3CCCCC3)o2)C1=O	8	0	69	-2	7
COc1cccc(/C=C2\SC(=S)N(NS(=O)(=O)c3ccccc3)C2=O)c1OC	55	15	97*	-2	1
COc1ccccc1N(Cc1ccccc1)S(=O)(=O)c1cc(C(=O)O)ccc1Cl	2	1	92*	1	63
COc1ccc(NC(=O)/C=C/c2cccc(C(F)(F)F)c2)cn1	20	-4	-7	5	9
CCN(CC)c1ccc(C2NC(=O)NC(C)=C2C(=O)Nc2ccccc2)cc1 (stereo not given)	20	-2	99*	1	-13
CC(C)Cn1cnc2c(c(-c3ccccc3)c(-c3ccccc3)n2Cc2ccco2)c1=N	17	6	-10	3	58
CCc1ccc(NC(=O)CSc2nc(=O)n(CCCN3CCOCC3)c3c2CCCC3)cc1	7	-3	98*	-1	2
CC1CC(Nc2ccccc2)c2ccccc2N1C(=O)c1ccco1 (stereo not given)	63	-2	99*	-1	10
CN(C(=O)c1ccc(S(=O)(=O)N2CCCCC2)cc1)C1CCS(=O)(=O)C1 (stereo not given)	2	-4	-4	-2	-3
COc1ccccc1N1N=C(c2ccc([N+](=O)[O-])cc2)CC1c1ccccc1 (stereo not given)	2	-1	-8	2	16
COc1cc(C(=O)NNC(=O)COc2ccccc2Cl)ccc1OCC(=O)N1CCOCC1	/	-1	/	-2	/
Cc1c(C(=O)c2ccc(N(C)C)cc2)c2ccccn2c1CCC#N	-22	0	98*	1	-1
Cc1c(C(=O)N(Cc2nnc(-c3ccccc3Cl)o2)C2CC2)oc2ccccc12	/	2	1	1	-5
Cc1ccccc1CN(C)C(=O)COC(=O)CSc1ccc([N+](=O)[O-])cc1	3	-1	99*	-1	1
COc1cc(/C=C2/C(=O)N(c3ccc(C)c(C)c3)N=C2C)cc([N+](=O)[O-])c1O	11	4	45	3	12
CCOc1ccc(C(=O)NCCc2ccccc2)cc1	17	-2	/	1	-2
Cc1cc(NCCCn2ccnc2)n2nc(-c3ccc(Cl)cc3)cc2n1	37	6	97*	0	27
Cc1ccc(Nc2cc(C)nc(N3CCOCC3)n2)cc1	8	-2	10	1	/
Cc1cccc(N2CCN(C(=O)c3ccc(CS(=O)Cc4cccc(Cl)c4)o3)CC2)c1C (stereo not given)	22	8	100*	-2	14
CN1CCN(C(=S)c2ccc(N(C)C)cc2)CC1	-3	-9	99*	4	5
CCN(CC)CCn1c(=S)[nH]c2ccc(Cl)cc2c1=O	-18	-1	89*	2	-22
SMILES	Calb FLC	PP1 counter	ALR inh	PP5 primary	CSC inhib
O=[N+]([O-])c1cc(Cl)cc(/C=N\Nc2ccccn2)c1O	-1	-4	/	1	112*
COCCCOc1ccnc(CS(=O)c2nc3ccccc3[nH]2)c1C (stereo not given)	/	-4	-48	4	-2
CC(=O)NC(=S)Nc1ccccc1N1CCCCC1	58	-6	20	1	/
CCn1c(C)c(C)c2cc(C(=O)Nc3cccc(Cl)c3)ccc21	10	5	5	-2	81*
O=C(CNC(=O)c1ccco1)Nc1ccc(N2CCCCCC2)cc1	/	-1	98*	0	-6
N=c1c(C(=O)NCc2ccco2)cc2c(=O)n3ccccc3nc2n1Cc1ccccc1	0	8	/	3	2
CC(=O)NCCOC(=O)Nc1sc(=S)n(C)c1C	-8	-1	43	1	/
Cc1cc(C)cc(NS(=O)(=O)c2ccc3[nH]cc(C(=O)NCc4ccco4)c(=O)c3c2)c1	-5	5	4	2	99*
CN(C)CCCn1c(SCC(=O)N2c3ccccc3Sc3ccccc32)nc2ccccc2c1=O	-1	3	97*	1	30
COc1ccc(N=C2S/C(=C\c3ccc(Cl)c([N+](=O)[O-])c3)C(=O)N2CCN(C)C)cc1	-1	10	/	3	105*
Cc1ccc(-n2c(C)n[nH]c2=S)cc1C	7	-5	/	-5	9
CCCCC/C=C\C/C=C\C/C=C\C/C=C\CCCC(=O)O	/	-3	97*	0	-7
CCCCNC(=O)C1CCC(CNc2c(N3CCC(C)CC3)c(=O)c2=O)CC1 (stereo not given)	0	-3	-1	0	-2
COc1ccc(NC(=O)c2ccc3c(SCC(=O)O)c4c(nc3c2)CCCC4)c(OC)c1	-10	12	/	-4	/
COc1ccc(NC(=O)/C=C2\SC(=O)NC2=O)cc1	-4	-5	97*	-1	-6
Cc1ccc(N2C(=O)CS/C2=C(\C(Cl)=C(Cl)Cl)[N+](=O)[O-])cc1	-4	2	98*	0	16
CCc1ccc(/C=C2\SC(=S)N(CCCC(=O)Nc3ccccc3C(=O)O)C2=O)cc1	70	1	97*	1	30
CCCCCCCc1ccc(-c2ccc(O)cc2)nc1	-15	1	/	6	85*
Cn1ccnc1SCC(=O)Nc1ccc2nc(SCC(=O)NC3CC3)sc2c1	-3	-4	98*	-2	4
O=C(/C=C\Nc1ccc2c(c1)OCO2)c1ccc(Cl)s1	2	-4	-3	-2	69
O=C(N/N=C/c1c[nH]c2ccccc12)c1cc(Cl)ccc1O	8	6	50	-3	1
CN1C(=O)C(C)(C)c2cc(S(=O)(=O)NCc3ccc(Cl)cc3)ccc21	10	-5	-2	2	/
COC(=O)C1=C(O)/C(=C\c2ccc(O)c(OC)c2)N=C1C	24	0	99*	1	-17
CCOC(=O)C(=NCCCN(C)C)NNc1cc(C(F)(F)F)ccc1Cl	-41	0	51	0	1
Nc1[nH]c(N=NC(=O)c2ccc(F)cc2)c2ccccc12	15	-2	99*	1	-7
COc1cc2c(c(OC)c1OC)-c1ccc(OC)c(=O)cc1[C@@H](NC(C)=O)CC2	0	-12	-13	3	49
CCCNC(=O)c1onc(CSc2ccc(Cl)cc2)c1C(=O)NCCC(C)C	-2	0	-11	2	93*
CN(C)CCCNC(=O)c1ccc(-c2nc(-c3ccc(Cl)cc3)cs2)cc1	100*	1	27	0	100*
